Source: PubChem
The list is not random: actives were taken first. Their share in the collection is about 19%.
MARV entry inh = blocks Marburg virus binding to or entry into cells. Marburg virus pseudotyped entry inhibition, cell reporter. Potency, µM (series often up to 37.8 µM), for the others: at the highest dose activity change, negative = inhibition, most hits filed as inhibitors. 1.8% of 300,000 active; calls by dose curve; tested in HEK293 cells; further: potency means the concentration at half of the fitted maximal effect; on the % scale 0 is the no-effect control and ±100 the full control effect
Pf growth 96h = P. falciparum growth inhibition at 96 hour, primary screen for plastid delayed-death inhibitors. 6.9% of 320,000 active. Potency, µM (top dose mostly 28.7 µM), for inactives: at the highest dose activity change, negative = inhibition, actives largely listed as inhibitors. P. falciparum luciferase reporter growth, 96 h; further: potency means the concentration at half of the fitted maximal effect; on the % scale 0 is the no-effect control and ±100 the full control effect
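Parasite growth measured via integrated firefly luciferase reporter in P. falciparum. Infected erythrocytes at 2% hematocrit, 0.05% parasitemia final were treated 96 hours at 37 C under 5% CO2, and luminescence was read.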
Shiga toxin inh = inhibitors of Shiga toxin in Vero cells; Vero cells, Shiga toxin protein synthesis inhibition reporter; inhibition, % at 38.7 µM; 9.2% of 290,000 active; AID 2315; in the data active means inhibition mostly above about 28%, no sharp cut-off; inactive means mostly below about 43%; further: 0% is about no effect
Pf growth 48h = inhibits P. falciparum growth in the first generation, 48 h; P. falciparum luciferase growth in erythrocytes, 48 h; Potency, µM (top dose mostly 28.7 µM), inactives show top-dose activity change, negative = inhibition, actives largely listed as inhibitors; 5.9% of 310,000 active; AID 504832; further: potency means the concentration at half of the fitted maximal effect; on the % scale 0 is the no-effect control and ±100 the full control effect
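Erythrocytes infected with P. falciparum carrying an integrated firefly luciferase reporter (2% hematocrit, 0.1% parasitemia final) were exposed to compounds in RPMI 1640 with 0.5% Albumax at 37 C, 5% CO2. Growth inhibition was scored as reduced luminescence.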
CHX counter = counter-screen for Shiga toxin inhibitors: cycloheximide protein synthesis inhibition | cell reporter, cycloheximide protein synthesis inhibition counterscreen | max response, % | 12% of 300,000 active | AID 2314; in the data active means max response mostly above about 13%, no sharp cut-off; inactive means mostly below about 14%; further: read at 38.3 µM for the half of the compounds with a filed dose; 0% is about no effect
Lassa entry inh = blocks Lassa virus binding to or entry into cells. Potency, µM (top dose mostly 37.9 µM), without a hit: at the top dose activity change, negative = inhibition, usual class: inhibitors. Lassa virus pseudotype entry inhibition, cell reporter. 1.2% of 300,000 active; calls by dose curve; tested in HEK293 cells; further: potency means the concentration at half of the fitted maximal effect; on the % scale 0 is the no-effect control and ±100 the full control effect; nearly all actives have a fitted effect of over 50% in size
The depositor's hits bear a star; ? = inconclusive; / = not tested or not shown; + = active, no number; [ ] = remark or other dose. Unless noted, the call rests on the fitted dose curve; in most records, active means well fitted inhibition curve with a large enough effect; inconclusive means small, poorly fitted or top-dose-only effect, or another doubt; inactive means no such curve, though single readings can be large or run the other way.

SMILES | MARV entry inh | Pf growth 96h | Shiga toxin inh | Pf growth 48h | CHX counter | Lassa entry inh
N/C(=N\OC(=O)COc1ccc(Cl)cc1Cl)c1ccccn1 | / | 42% | 48* | 202% | 35* | /
N/N=C(/Cc1nc2ccccc2[nH]1)c1ccc([N+](=O)[O-])cc1 | -1%[46.1 µM] | 45% | 141* | ? | 44* | 10%
CCOC(=O)N1C/C(=C\c2ccccc2)C(=O)/C(=C/c2ccccc2)C1 | / | ? | 24* | 4.7µM* | 41* | /
O=C(Cc1cccs1)N1CCCC(c2nc3c(nnn3Cc3cccc(Cl)c3)c(=O)[nH]2)C1 (stereo not drawn) | 6% | -8% | 16 | 8.3µM* | -2 | ?
CN(C)C(=O)c1ccc(Oc2ccc(C(=O)N(C)C)cc2)cc1 | 19% | 1.9µM* | 3 | 8% | 4 | 2%
CC(C)N(CCNC(=O)c1ccc(NC2=NC3CS(=O)(=O)CC3S2)cc1)Cc1ccco1 (stereo not drawn) | / | -19% | -9 | 8% | -1 | /
CCCCc1ccc(-c2c(C#N)c(N)nc3c2CCCC3)s1 | 19% | 13µM* | -9 | ? | 1 | -1%
O=C(CN1C(=O)C2CCCCC2C1=O)Nc1nc(-c2ccc(F)cc2)cs1 (stereo not drawn) | 6% | 0% | / | -5% | / | -28%[46.1 µM]
CC(=O)Nc1ccc(Oc2cnc3ccccc3n2)cc1 | 5% | 49% | 2 | 27% | -1 | 2%
Cc1ccc(CNC(=O)C2CCN(S(=O)(=O)c3c(C)noc3/C=C/c3ccco3)CC2)cc1 | -4% | 6.6µM* | 9 | / | 5 | /
CC1CC(C)CN(C(=O)/C(=C\c2ccccc2)c2ccccc2)C1 (stereo not drawn) | ? | 93% | -7 | 1.9µM* | 8 | 18%
CC(Oc1cccc(Cl)c1)C(=O)Nc1ccccc1N1CCCCC1 (stereo not drawn) | ? | 12µM* | / | 5.9µM* | / | -1%
Cc1nc2ccccc2c(=O)n1/N=C/c1ccc(O)cc1O | -6%[46.1 µM] | 341% | 16 | -5% | -2 | 29%[46.1 µM]
O=C(c1cccc(COc2cccc3ccccc23)c1)N1CCCC1 | ? | 142% | 47* | 47% | 40* | 8.2µM*
CC[N+]1(CC)CC2=Cc3c(ccc4ccccc34)CC2C1 (stereo not drawn) | 6% | ? | 16 | / | 11 | 10%
COc1ccc(CNc2cc(C)ccc2C)c(OC)c1OC | -10% | / | 9 | ? | 1 | 22%
CCOC(=O)C1CCCN(C2=NC(=O)/C(=C/c3ccc(O)c(OC)c3)S2)C1 (stereo not drawn) | / | ? | 30 | -6%[0.00184 µM] | 14* | /
COc1ccc(S(=O)(=O)N(CC(=O)N2CCc3ccccc3C2)c2ccc(C)cc2)cc1 | -21%[46.1 µM] | / | / | / | / | 6.3µM*
O=C(Nc1ccccn1)c1ccc(-c2ccccc2)cc1 | 1.1µM* | -76% | 7 | 118% | 0 | ?
COc1ccc(NC(=O)c2cccs2)c([N+](=O)[O-])c1 | ? | 40% | 80* | 124% | 37* | 23%
C/C(=N\NC(=O)C1=NNC(=O)C1C)c1cccs1 (stereo not drawn) | -1%[46.1 µM] | 3% | 90* | 0% | 34* | 3%
Cc1ccc(Cl)cc1S(=O)(=O)N1CCC(C(=O)NC2CCN(Cc3ccccc3)CC2)CC1 | ? | 0% | 1 | 7.4µM* | -2 | -12%[46.1 µM]
COc1ccc(S(=O)(=O)N2CCCC2C(=O)NCc2ccccc2Cl)cc1 (stereo not drawn) | -18%[46.1 µM] | -3% | -11 | -10% | -5 | -21%
Cc1ccc(/C=N/NC(=O)c2ccoc2C)s1 | -1% | 70% | + | 92% | 70* | ?
O=C1Nc2ccccc2/C1=N\c1sc2c(c1C(=O)Nc1ccccc1)CCCC2 | -2% | 2.3µM* | 22* | 7.4µM* | 8 | -4%
SMILES | MARV entry inh | Pf growth 96h | Shiga toxin inh | Pf growth 48h | CHX counter | Lassa entry inh
NNC(=O)c1ccc(COc2cccc3ccccc23)cc1 | -1% | ? | -8 | ? | -6 | 10%
CC(=O)OC(C)(CCC(C)(OC(C)=O)C(C)=O)C(C)=O (stereo not drawn) | -2% | 2% | 10 | 6% | -2 | 4%
O=c1c2ccccc2nc2ccc(NCc3ccco3)nn12 | -11% | / | 56* | 96% | 51* | 3%
Cc1cccc(NC(=O)NNC(=O)CCc2ccccc2)c1 | / | ? | -4 | 27% | 0 | /
C[C@@H]1c2cccc(O)c2C(O)=C2C(=O)[C@@]3(O)C(O)=C(C(N)=O)C(=O)[C@@H](N(C)C)[C@@H]3[C@@H](O)[C@@H]21 | / | 1.5µM* | / | 7.6µM* | / | /
Cn1c(=O)c2c(nc3n2CC(COc2ccccc2)O3)n(C)c1=O (stereo not drawn) | / | 9.3µM* | 23 | 0% | -2 | /
CC(=O)OC1OCCOC1NC(=S)Nc1ccc(C)cc1 (stereo not drawn) | 2% | ? | 9 | 7% | -1 | -7%
Cc1cc(/C=C2\SC(=O)N(CC(=O)Nc3ccccc3F)C2=O)c(C)n1C | 6% | 107% | -8 | -8% | -2 | -5%
Cc1ccc(C(=O)CN(Cc2ccccc2)C2=NCCS2)cc1 | ? | 2% | 25 | 5% | -1 | 5%
Nc1c(-c2cccc(Cl)c2)cnn1-c1ccccc1 | 10%[46.1 µM] | 102% | 70* | 90% | 45* | 22%[46.1 µM]
O=C(Nc1nnc(C2=COCCO2)o1)c1ccc([N+](=O)[O-])cc1 | -11% | ? | -10 | ? | -1 | -20%
CC(C)(C)C(=O)Nc1nnc(CSCc2ccccc2F)s1 | ? | 1% | 105* | / | 90* | 2%
O=C(CC1Sc2ccc(C(F)(F)F)cc2NC1=O)Nc1ccc(Cl)c(C(F)(F)F)c1 (stereo not drawn) | 1%[46.1 µM] | / | / | / | / | 1%[46.1 µM]
CC(C)NCCCCOc1ccc(Br)cc1Cl | / | 27% | 10 | ? | 8 | /
CC(C)NC(=S)N/N=C/c1sc(N2CCCCC2)nc1-c1cccs1 | ? | 0.83µM* | -11 | 0% | 8 | -7%
CCc1ccccc1NC(=O)Nc1cccc(F)c1 | / | 35%[1.15 µM] | 23 | 24% | 15 | /
COc1cccc(-c2coc3c(C)c4oc(=O)c(CC(=O)O)c(C)c4cc23)c1 | 0% | -11% | -6 | ? | -4 | 0%
CCNC(=S)N/N=C/c1cccc(/C=N/NC(=S)NCC)c1 | -14%[46.1 µM] | 0% | 18 | 19% | 6 | 6%
O=C(N/N=C/C(Br)=C/c1ccccc1)c1cc(-c2ccco2)[nH]n1 | ? | 7% | 39* | -10% | 8 | ?
CC(C)(C)c1nnc(NC(=O)c2ccc(Cl)nc2)s1 | / | -23% | -2 | 43% | 3 | /
COC(=O)c1ccc(NC(=S)NC2CC(C)(C)NC(C)(C)C2)cc1 | ? | 21% | -13 | -20% | -1 | ?
O=C(N/N=C/c1cccc2ccccc12)c1cccnc1 | / | 12% | 39* | / | 29* | /
O=C(Nc1ccc(N2CCCC2)cc1)c1cc(Br)ccc1Cl | ? | ? | 32 | ? | 14 | -27%[46.1 µM]
CCOC(=O)N/N=C/c1cn(CCCOc2ccccc2)c2ccccc12 | ? | -16% | 66* | -1% | 46* | ?
